In ChEMBL document CHEMBL2218924, “A broad activity screen in support of a chemogenomic map for kinase signalling research and drug discovery” (Biochem J, 2013):

These molecules were tested against Cyclin-dependent kinase 2/cyclin A (Homo sapiens) (UniProt P24941+P20248+P78396). Conditions: at 1 µM.
Work on `CC[n+]1c(/C=C/N(C)c2ccccc2)n(-c2ccccc2)c2ccc(-c3nc4ccccc4s3)cc21` yielded a residual activity of 146%.
`CCC(=O)Nc1ccc2ncnc(Nc3cccc(Br)c3)c2c1` gave a residual activity of 135%.
In the case of `O=C1NC(=O)c2c1c1c3ccccc3[nH]c1c1[nH]c3cc(Br)ccc3c21`, the residual activity was 84%.
`Nc1ccc2ncnc(NCCc3ccc(Oc4ccccc4)cc3)c2c1` gave a residual activity of 92%.
`Cc1cc(Nc2nc(-c3ccccc3)nc3ccccc23)n[nH]1` showed a residual activity of 67%.
`c1ccc(-c2n[nH]c3c2oc2ccccc23)cc1` was tested, and the residual activity was 128%.
`CN(C)CCCn1cc(C2=C(c3c[nH]c4ccccc34)C(=O)NC2=O)c2ccccc21` gave a residual activity of 128%.
For `Oc1c2ccccc2c2c3c(cccc13)N=N2`, the residual activity was 59%.
`CC(=O)c1ccc(N2CCOCC2)cc1O` was tested, and the residual activity was 103%.
For `CCN(CC)C(=O)c1ccc(Nc2nc(OCC3CCCCC3)c3nc[nH]c3n2)cc1`, the residual activity was 59%.
With `N#Cc1cnc2cnc(NCc3cccnc3)cc2c1Nc1ccc(F)c(Cl)c1` the residual activity was 91%.
Work on `Nc1nc(Nc2ccc(S(N)(=O)=O)cc2)nn1C(=S)Nc1c(F)cccc1F` yielded a residual activity of -2%.
Work on `Oc1ccc(Nc2nc(-c3ccc(Cl)cc3)cs2)cc1` yielded a residual activity of 101%.
`CNc1cc2c(Nc3cccc(Br)c3)ncnc2cn1` was tested, and the residual activity was 123%.
`COc1cc2ncnc(Nc3ccc(Oc4ccccc4)cc3)c2cc1OC` gave a residual activity of 130%.
For `O=C(O)c1ccc2c3c1cccc3c(=O)n1c3ccccc3nc21`, the residual activity was 82%.
`Cc1nc2cc3nc(-c4cccs4)cnc3cc2n1C` was tested, and the residual activity was 144%.
`N#C/C(=C(\N)Sc1ccc(N)cc1)c1ccccc1C(F)(F)F` was tested, and the residual activity was 86%.
For `COc1cc2ncnc(Nc3ccc(NC(=O)c4ccccc4)cc3)c2cc1OC`, the residual activity was 144%.
Work on `COc1cc2ncc(-c3ccccc3)nc2cc1OC` yielded a residual activity of 129%.
For `CC#CC(=O)Nc1cc2c(Nc3ccc(F)c(Cl)c3)ncnc2cn1`, the residual activity was 126%.
`Cc1nc(-c2ccccc2)c(-c2ccncc2)o1` showed a residual activity of 97%.
`Ic1cccc(CSc2nnc(-c3ccncc3)o2)c1` showed a residual activity of 85%.
In the case of `N#CC(C#N)=C(N)/C(C#N)=C/c1ccc(O)cc1`, the residual activity was 124%.
Work on `COc1ccc(OC)c2c(=S)c3ccccc3[nH]c12` yielded a residual activity of 85%.
Work on `Cc1cc2ncc(-c3ccccc3)nc2cc1C` yielded a residual activity of 135%.
Work on `O=C(Nc1cccc(Nc2cc(Nc3cccc(C(F)(F)F)c3)ncn2)c1)C1CC1` yielded a residual activity of 120%.
`Cc1cccc(-c2[nH]c(C(C)(C)C)nc2-c2ccc3c(c2)OCO3)n1` gave a residual activity of 133%.
`N#CCCc1ccc2c(c1)-c1[nH]c3ccc([N+](=O)[O-])cc3c1CC(=O)N2` gave a residual activity of 0%.
